Compound activity as filed in PubChem BioAssay.
M1 ag = activates human CHRM1 receptor | P11229 | CHO-K1 hM1, Fluo-8 calcium fluorescence, agonist mode; 0% DMSO, 100% acetylcholine EC100 | activation, % at 3 µM | actives 0.33% (n = 360,000);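 active means activation above the run's mean compound activation plus 3 SD, cut at about 16% in these data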;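 further: peak over basal fluorescence ratio within a 140 s kinetic read after compound addition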
Target sequence (P11229 whole entry, looked up): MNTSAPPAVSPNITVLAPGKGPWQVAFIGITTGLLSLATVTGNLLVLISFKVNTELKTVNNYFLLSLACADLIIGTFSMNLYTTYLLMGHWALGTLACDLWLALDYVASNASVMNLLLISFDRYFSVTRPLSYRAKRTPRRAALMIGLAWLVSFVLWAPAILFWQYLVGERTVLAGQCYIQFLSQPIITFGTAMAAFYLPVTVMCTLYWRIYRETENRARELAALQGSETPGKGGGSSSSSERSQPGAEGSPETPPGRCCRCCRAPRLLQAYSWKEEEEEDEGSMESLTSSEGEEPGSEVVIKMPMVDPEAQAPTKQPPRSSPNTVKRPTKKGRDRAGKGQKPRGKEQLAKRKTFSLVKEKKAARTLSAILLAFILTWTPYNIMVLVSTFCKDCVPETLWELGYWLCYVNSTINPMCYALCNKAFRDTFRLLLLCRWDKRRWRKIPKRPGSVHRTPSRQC
M1 antag = antagonists of human M1 muscarinic receptor; P11229; CHO-K1 hM1, Fluo-8 calcium fluorescence, ACh EC80 antagonist; inhibition, % at 3 µM; actives 1.3% (n = 360,000);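 active means percent inhibition above its own plate's cutoff, namely the mean of that plate's compound wells plus 3 SD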;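 further: peak over basal fluorescence ratio during 140 s after agonist addition; 0% = ACh EC80 plus DMSO and 100% = DMSO alone without agonist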
CHRM1 PAM = potentiates human M1 receptor response to acetylcholine; P11229; CHO-K1 hM1, Fluo-8 calcium fluorescence, ACh EC20; 0% = ACh EC20, 100% = maximal ACh; activation, % at 3 µM; actives 0.088% (n = 360,000); AID 588819; in the data active means activation above about 19%, passing the limit was not always enough
CHO-K1 Ca PAM = M1 PAM counterscreen hit in parental CHO-K1 cells; ATP EC20, Fluo-8 calcium fluorescence; 0% at ATP EC20, 100% at ATP max; activation, % at 3 µM; actives 0.02% (n = 360,000); AID 602247;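 active means activation above the run cutoff, the mean activation of all test compounds plus 3 SD, cut at about 40% in these data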;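 further: peak over basal fluorescence ratio in a 140 s read after ATP addition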
CHO-K1 Ca ag = counter-screen for M1 agonists: effect in parental CHO-K1 cells; activation, % at 3 µM; Fluo-8 calcium fluorescence; scaled to maximal ATP response, vehicle zero; AID 602248; actives 0.48% (n = 360,000); in the data active means activation above about 15%;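 further: untransfected CHO-K1 host cells lacking M1 receptor as counterscreen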
CHO-K1 Ca antag = nonselective inhibitor or artifact in parental CHO-K1 cells | actives 0.6% (n = 360,000) | ATP-induced calcium, Fluo-8 fluorescence | inhibition, % at 3 µM;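 active means inhibition above a per-plate cutoff, the plate's mean sample inhibition plus 3 SD, cut at about 24% in these data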;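 further: 0% = DMSO plus EC80 ATP and 100% = DMSO alone without ATP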
Active calls of the source: *; . = not tested or not shown. Only some compounds are listed: those with a hit (about 2.3% of all), similar ones and a draw of the others.

SMILES	M1 ag	M1 antag	CHRM1 PAM	CHO-K1 Ca PAM	CHO-K1 Ca ag	CHO-K1 Ca antag
COc1ccccc1CN1CCCC(C(=O)c2ccccc2SC)C1 (stereo not drawn)	-6	32	-20	9	3	1
O=C1NC(=O)C(C2CCOC2=O)N1 (stereo not drawn)	-3	-16	10	19	1	-12
Cc1cc(Br)c(NC(=O)CN2CC=C(c3ccccc3)CC2)c(Br)c1	-15	3	-26	27	3	-10
CCC[N+]12CCC(CC1)C(C(O)(c1ccccc1)c1ccccc1)C2 (stereo not drawn)	-9	60*	-24	4	0	-7
COC(=O)C1=C(c2ccc(F)cc2OCc2ccccc2)C[C@@H]2CC[C@H]1N2C(=O)NC1Cc2ccccc2C1	-5	-13	6	-13	-1	11
CCN1C[C@]2(C)CC[C@H](O)[C@]34C1[C@H](C[C@H]23)[C@@]1(O)C[C@H](OC)[C@H]2C[C@@H]4[C@@H]1C2O (stereo partly drawn)	4	-19	0	-4	0	12
O=C(COc1ccc(Cl)cc1)N(c1ccc(Cl)cc1)C1CN2CCC1CC2 (stereo not drawn)	-4	44*	-21	3	2	-7
COC1CC2C=C(C)C=CC=CC(=O)NC(c3ccccc3)CC=CCCC(O)CC(=O)C2=C1O (stereo not drawn)	12	56*	-18	18	10	23
NNC(N)=O	16*	2	-22	6	2	-1
O=C(COc1ccc(Cl)cc1)N(c1ccccc1Cl)C1CN2CCC1CC2 (stereo not drawn)	-6	75*	-25	-12	2	10
Cc1ccc(C(=O)C2CN3CCC2CC3)cc1 (stereo not drawn)	1	28*	-7	16	0	-9
COC(=O)C1=C(c2cc3ccccc3o2)C[C@@H]2CC[C@H]1N2C(=O)NCCNC(C)=O	-12	33*	-24	0	2	-1
C[N+]12CCC(CC1)C(C(O)(c1ccccc1)c1cccs1)C2 (stereo not drawn)	-8	99*	-23	25	2	-13
CNc1cc(Cl)c2nonc2c1[N+](=O)[O-]	-1	25*	1	-17	-1	38*
CN1/C(=C\C=Nc2ccccc2)C(C)(C)c2ccccc21	-3	10	-5	-18	1	4
O=C1NC(=O)C(=Cc2ccc(Sc3ccccc3)o2)C(=O)N1	-5	0	4	1	1	0
O=c1[nH]c2ccccc2n1C1CCN(C(CCc2ccccc2)c2nnnn2C2CCCCC2)CC1 (stereo not drawn)	0	-11	2	0	5	-9
CCOc1cc2c(cc1OCC)-n1cccc1C(c1ccc(OC)cc1)NC2 (stereo not drawn)	-5	-7	4	14	18*	3
Nc1c2c(nc3sc4c(c13)CCCC4)CCCC2	-10	-3	-10	13	2	-5
CCN1CCN(CC(c2ccccc2)c2ccccc2)CC1	-9	100*	-30	2	1	-3
COC(=O)C1=C(c2ccc(F)cc2OCc2ccccc2)C[C@@H]2CC[C@H]1N2C(=O)N1CCOCC1	-8	-11	10	9	-1	-11
CNC(=O)Oc1cccc(-c2cn3cc(Cl)ccc3n2)c1	-1	9	27*	-4	0	4
Cc1ncoc1C(=O)NCC1=C(c2ccc3ccccc3c2)C[C@@H]2CC[C@H]1N2Cc1ccco1	-9	7	-9	15	1	-5
CN1/C(=C\C=C2C(=O)NC(=O)NC2=O)C(C)(C)c2ccccc21	29*	15	-9	-2	25*	8
CCOC(=O)C1(CCc2ccccc2)CCN(Cc2cccc3cnccc23)CC1	-14	48*	-34	9	0	6
SMILES	M1 ag	M1 antag	CHRM1 PAM	CHO-K1 Ca PAM	CHO-K1 Ca ag	CHO-K1 Ca antag
O=C1CCCN1CC#CCN1CCCC1	102*	87*	-15	13	0	5
CCCC[N+]12CCC(CC1)C(C(O)(c1ccccc1)c1ccccc1)C2 (stereo not drawn)	-7	32	-18	-18	0	14
CS(=O)(=O)c1ccc(C2=C(CNC(=O)c3ccncc3)[C@H]3CC[C@@H](C2)N3CCOc2ccccc2)cc1	-11	29*	-19	-5	0	-9
CCN(CC)S(=O)(=O)c1cc(NC(=O)C(C)N2CC=C(c3ccccc3)CC2)ccc1C (stereo not drawn)	-15	37*	-28	19	0	-7
CN(Cc1cccc(-c2ccncc2)c1)C(=O)Oc1ccccc1Cc1ccccc1	.	.	.	-8	12	24*
N#Cc1ccc(NC(=O)CN2C(=O)NC3(CCCCCCC3)C2=O)cc1Cl	-5	-1	0	14	1	-15
Cc1ccc(C(=O)C2CN(C)CC2C(=O)c2ccc(C)cc2)cc1 (stereo not drawn)	-2	13	-7	-1	0	3
CC(C)OCCCNC(=O)c1c(N)n(Cc2cccs2)c2nc3ccccc3nc12	-1	-2	4	-5	0	25*
OC(c1cccc(Cl)c1)(c1cccc(Cl)c1)C1CN2CCC1CC2 (stereo not drawn)	-9	99*	-31	8	6	4
CC(=O)OC1CCC2(C)C3CCC4(C)C(OC(C)=O)CCC4C3C(C)C2(O)C1 (stereo not drawn)	-8	-9	0	7	-1	-13
CC(=O)c1cccc(NC(=O)N2C[C@H]3C[C@@H](C2)c2cccc(=O)n2C3)c1	-3	-12	5	-18	0	29*
CN1CCN(Cc2ccccc2Sc2ccccc2)CC1	-10	100*	-22	11	3	-10
CS(=O)(=O)c1ccc(C2=C(CNC(=O)c3ccc([N+](=O)[O-])cc3)[C@H]3CC[C@@H](C2)N3CCOc2ccccc2)cc1	-11	23	-19	-10	0	-1
COc1cc(/C=C2\C[C@H]3[C@@H]4CC=C5C[C@@H](N6CCCC6)CC[C@]5(C)[C@H]4CC[C@]3(C)[C@H]2O)cc(OC)c1OC	-8	26	-27	12	0	-18
CCOC(=O)c1ccc(NC(=O)N2C[C@@H]3C[C@@H](C2)c2cccc(=O)n2C3)cc1	-14	19	-10	-18	0	25*
CCN1CCc2ccccc2C1	-4	-4	3	11	1	-4
COC(=O)C1=C(c2ccc(OCc3ccccc3)cc2)C[C@@H]2CC[C@H]1N2C(=O)NCc1cccc(OC)c1	-4	8	-3	4	2	-8
O=C1NC(=O)N(c2ccc(Cl)cc2)C(=O)/C1=C\c1ccc(Sc2nc3ccccc3[nH]2)o1	11	-1	1	-16	8	29*
CCCNC(=O)N1[C@H]2CC[C@@H]1C(C(=O)OC)=C(c1c(C)noc1C)C2	-1	-7	5	-2	0	-13
